We go through 9 compounds from PubChem BioAssay (NCI).

About 83,000 compounds went through this panel and 20% of them were active in at least one assay; those are over-represented in the sample as a whole.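 Step 1: grow cells in 96-well plates. Step 2: add test compound at a single concentration. Step 3: incubate 48 h. Step 4: record percent growth.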 Unmarked numbers belong to inactive results. Activity calls are given as the source filed them. The calls were made as follows: active = growth percent below 10; inactive = the rest.

Test systems include SR leukemia; RPMI-8226 leukemia; OVCAR-8 ovarian; OVCAR-5 ovarian; OVCAR-4 ovarian; SK-OV-3 ovarian; IGROV1 ovarian; OVCAR-3 ovarian; HS 578T breast; NCI/ADR-RES ovarian; BT-549 breast; MDA-MB-435 melanoma; SW-620 colon; MCF7 breast; HCT-116 colon; HCC-2998 colon; KM12 colon; T-47D breast.
Holding throughout (test): NCI-60 one-dose screen, 48 h (100 = growth as untreated, 0 = no growth, -100 = all killed)
Common to all, as to settings: 10 µM unless noted

Regarding `Clc1ccc(N/N=C(/c2ccccc2)c2ccccn2)nc1`, the growth in the test on SR leukemia is 26.1%; in the test on RPMI-8226 leukemia, 29.3%; in the test with OVCAR-8 ovarian, 33.5%; with OVCAR-5 ovarian it was 49.3%; with OVCAR-4 ovarian, 24.5%; in the test on SK-OV-3 ovarian, 26.5%. Further, the growth in the test with IGROV1 ovarian was 22.5%; with OVCAR-3 ovarian it was 40.7%; in the test on HS 578T breast, 80.6%; in the test with NCI/ADR-RES ovarian, 5.2% (active); in the test on BT-549 breast, 55%; with MDA-MB-435 melanoma it was 57.3%. Besides, the growth with SW-620 colon is 44.8%; with MCF7 breast it was -1.28% (active); with HCT-116 colon, 5.31% (active); with HCC-2998 colon, 45.1%; in the test with KM12 colon, 43.2%.
For `O=C(Nc1cccc2[nH]c(C(F)(F)F)nc12)c1ccc(F)cc1`, the growth was 76.3% in the test on SR leukemia; 30.4% in the test with RPMI-8226 leukemia; 90.1% with OVCAR-8 ovarian; 99.6% in the test with OVCAR-5 ovarian; 80.3% with OVCAR-4 ovarian; 98.8% with SK-OV-3 ovarian. Besides, the growth in the test on IGROV1 ovarian is 85.8%; with OVCAR-3 ovarian, 66%; in the test with HS 578T breast, 77.3%; with NCI/ADR-RES ovarian it was 92.1%; with BT-549 breast it was 87.5%; in the test on MDA-MB-435 melanoma it was 87.2%. For the same compound, the growth with SW-620 colon was 91.5%; in the test with MCF7 breast, 83.8%; in the test with HCT-116 colon, 84.4%; with HCC-2998 colon, 115%; in the test on KM12 colon, 73.1%.
Take `C=CCC(CCC(CC=C)C(=O)OCC)C(=O)OCC` (stereo not given): the growth is 86.7% in the test with SR leukemia; 101% in the test with RPMI-8226 leukemia; 95.2% with OVCAR-8 ovarian; 106% in the test on OVCAR-5 ovarian; 102% in the test on OVCAR-4 ovarian; 107% in the test on SK-OV-3 ovarian. In addition, the growth in the test with IGROV1 ovarian was 102%; in the test on OVCAR-3 ovarian, 115%; with HS 578T breast, 107%; in the test on NCI/ADR-RES ovarian, 109%; with BT-549 breast, 96.3%; with MDA-MB-435 melanoma, 104%. Also, the growth was 103% with SW-620 colon; 89.6% in the test on MCF7 breast; 100% in the test with HCT-116 colon; 113% in the test on HCC-2998 colon; 99.8% in the test with KM12 colon.
Turning to `O=[N+]([O-])c1ccc(-c2ncc(-c3ccc(O)cc3O)[nH]2)cc1`, the growth in the test on SR leukemia was -28.9% (active); in the test on RPMI-8226 leukemia, 74.1%; in the test with OVCAR-8 ovarian, 101%; in the test with OVCAR-5 ovarian, 125%; in the test on OVCAR-4 ovarian it was 104%; in the test on SK-OV-3 ovarian, 116%. The growth is 97.6% in the test with IGROV1 ovarian; 105% in the test with OVCAR-3 ovarian; 70.9% with HS 578T breast; 115% with NCI/ADR-RES ovarian; 102% in the test with T-47D breast; 121% in the test on MDA-MB-435 melanoma. Besides, the growth in the test on SW-620 colon is 106%; in the test with MCF7 breast, 90.3%; in the test with HCC-2998 colon, 123%; in the test with KM12 colon, 112%.
As for `COC(=O)c1ccc2[nH]c(O)c(C(=Nc3ccc(N(C)C(=O)CN4CCN(C)CC4)cc3)c3ccc4c(c3)OCO4)c2c1`, the growth is 0.377% (active) in the test on SR leukemia; -13.7% (active) with RPMI-8226 leukemia; 20.3% with OVCAR-8 ovarian; 35.8% in the test with OVCAR-5 ovarian; 28.1% in the test with OVCAR-4 ovarian; -8.57% (active) in the test on SK-OV-3 ovarian. Moreover, the growth in the test on IGROV1 ovarian was 4.12% (active); in the test on OVCAR-3 ovarian it was 10.9%; in the test with HS 578T breast it was 10.5%; in the test on NCI/ADR-RES ovarian it was 104%; in the test with BT-549 breast, 3.64% (active); in the test on MDA-MB-435 melanoma, 21.2%. The growth is 0.696% (active) in the test on SW-620 colon; 11.1% in the test with MCF7 breast; 0.577% (active) in the test on HCT-116 colon; 16% in the test on HCC-2998 colon; 4.89% (active) in the test with KM12 colon.
For `Cc1nc2c(nnn2-c2ccccc2)c2nc(-c3ccc(Cl)cc3)oc(=O)c12`, the growth was 103% with SR leukemia; 108% with RPMI-8226 leukemia; 110% in the test with OVCAR-8 ovarian; 104% in the test on OVCAR-5 ovarian; 114% with OVCAR-4 ovarian; 119% with SK-OV-3 ovarian. Moreover, the growth with IGROV1 ovarian is 111%; in the test with OVCAR-3 ovarian, 118%; in the test with HS 578T breast it was 107%; with NCI/ADR-RES ovarian, 113%; in the test on BT-549 breast it was 107%; with MDA-MB-435 melanoma, 106%. Further, the growth is 107% in the test on SW-620 colon; 95.2% in the test on MCF7 breast; 109% in the test on HCT-116 colon; 111% in the test with HCC-2998 colon; 113% in the test with KM12 colon.
Consider `NCCCOc1cc(Cl)ccc1NC(=O)c1cc2ccccc2cc1OCCCN`, for which the growth was -38.9% (active) in the test on SR leukemia; -43.9% (active) in the test with RPMI-8226 leukemia; -73.3% (active) in the test on OVCAR-8 ovarian; -72.3% (active) in the test with OVCAR-5 ovarian; -70.6% (active) in the test with OVCAR-4 ovarian; -42.4% (active) in the test on SK-OV-3 ovarian. The growth in the test with IGROV1 ovarian was -43.5% (active); with OVCAR-3 ovarian, -86.9% (active); in the test on HS 578T breast it was -56.4% (active); in the test on NCI/ADR-RES ovarian, 57.2%; in the test with T-47D breast, -70.5% (active); with MDA-MB-435 melanoma, -68.5% (active). The growth with SW-620 colon is -92% (active); with MCF7 breast, -93.9% (active); with HCT-116 colon, -97.3% (active); in the test on KM12 colon it was -94.9% (active).
As for `COC(=O)c1ccc2[nH]c(O)c(C(=Nc3ccc(N(C)C(=O)CN4CCN(C)CC4)cc3)c3ccc(OC)cc3)c2c1`, the growth in the test with SR leukemia was -14.8% (active); in the test on RPMI-8226 leukemia, 7.14% (active); in the test with OVCAR-8 ovarian, 25.6%; with OVCAR-5 ovarian it was 38.4%; with OVCAR-4 ovarian, 38.7%; in the test on SK-OV-3 ovarian, 2.38% (active). Further, the growth in the test on IGROV1 ovarian is 6.44% (active); in the test on OVCAR-3 ovarian it was 30.4%; in the test with HS 578T breast, 11.9%; in the test on NCI/ADR-RES ovarian it was 101%; with BT-549 breast, 22.5%; with MDA-MB-435 melanoma, 29.6%. Further, the growth is 4.33% (active) in the test with SW-620 colon; 23.9% in the test with MCF7 breast; 3.03% (active) in the test on HCT-116 colon; 30.8% in the test on HCC-2998 colon; 13.1% with KM12 colon.
`O=C(Nc1ccc(-n2cc(-c3ccncc3)c(-c3ccc(Cl)c(O)c3)n2)cc1)c1ccc(Cl)c(Cl)c1`: the growth is 5.94% (active) in the test with SR leukemia; -25.9% (active) in the test with RPMI-8226 leukemia; 38.5% with OVCAR-8 ovarian; 56.5% in the test on OVCAR-5 ovarian; 47.4% with OVCAR-4 ovarian; 34.1% in the test on SK-OV-3 ovarian. Also, the growth is 67.4% in the test with IGROV1 ovarian; 61.3% with OVCAR-3 ovarian; -35.1% (active) in the test with HS 578T breast; 51.6% with NCI/ADR-RES ovarian; 71.9% with T-47D breast; 43.5% with MDA-MB-435 melanoma. Besides, the growth with SW-620 colon is 11.2%; in the test with MCF7 breast, 27.9%; in the test on HCT-116 colon, 16.8%; in the test with KM12 colon it was 0.115% (active).
